Source: PubChem
This is a sample that favours compounds with a hit; in the whole collection about 3% have one here.
14-3-3 Bad inh – inhibitors of 14-3-3 zeta/Bad binding, primary screen, biochemical, TR-FRET, bovine 14-3-3 zeta; 14-3-3 protein zeta/delta (Bos taurus), P63103; TR-FRET 14-3-3zeta/Dy647-pBad peptide displacement, 1 h; inhibition, % at 21.7 µM; hit rate 0.71% among 220,000;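 active = inhibition above about 70%, limit read from the data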
m-calpain inh – inhibitors of pig calpain II, primary screen, biochemical, fluorogenic peptide substrate, 1536-well; hit rate 0.37% among 220,000; inhibition, % at 16 µM; purified calpain II, 30 min;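 active = inhibition above about 50%, limit read from the data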
Efa HMGR inh – inhibitors of E. faecalis class II HMGR, primary screen, biochemical, Enterococcus faecalis | HMG-CoA reductase (Enterococcus faecalis, mvaE) | purified E. faecalis HMGR, NADPH absorbance 340 nm kinetic | inhibition, % at 10 µM | hit rate 0.41% among 190,000 | AID 1066, 2008;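 active = inhibition above a set limit, the median over all tested compounds plus 3 SD, cut at about 9.5% in these data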;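 also: enzyme runs in reverse so mevalonate oxidation gives rising NADPH absorbance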
zVAD death inh – inhibitors of zVAD-triggered necroptosis, primary screen, L929 cells; viability rescue, % at 10 µM; hit rate 0.38% among 220,000; L929 zVAD necroptosis rescue, ATP luminescence, 24 h; with zVAD 60 µM;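 active = activation, scaled between plate controls, above about 75%, limit read from the data; inactive = activation under that limit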
TNF death inh – inhibitors of TNF-alpha triggered necroptosis, primary screen, cell-based, Jurkat FADD-/-, single concentration; Jurkat FADD-/- TNF necroptosis rescue, ATP luminescence, 24 h; 0 = TNF only, 100 = no-TNF cells; activation (protection from cell death), % at 10 µM; hit rate 0.068% among 220,000;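 active = activation, meaning protection from cell death, of at least 50% relative to plate controls; inactive = activation below 50%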;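 also: necroptosis triggered by 40 ng/mL TNF-alpha added together with compound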
ROMK primary – ROMK potassium channel modulators, primary screen, cell-based, thallium flux, MLSMR library; ATP-sensitive inward rectifier potassium channel 1 (Homo sapiens), P48048; Tet-inducible ROMK, thallium flux fluorescence; actives lie on both sides; B-score at 10 µM; hit rate 2% among 130,000; AID 1918, 2009;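 active = signal ratio slope over the read window, or its plate-corrected B-score, at least 3 SD from the plate mean, either direction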;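 also: B-score of the F/F0 ratio slope over 7 to 12 s after thallium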
Target sequence (P48048 whole entry, looked up): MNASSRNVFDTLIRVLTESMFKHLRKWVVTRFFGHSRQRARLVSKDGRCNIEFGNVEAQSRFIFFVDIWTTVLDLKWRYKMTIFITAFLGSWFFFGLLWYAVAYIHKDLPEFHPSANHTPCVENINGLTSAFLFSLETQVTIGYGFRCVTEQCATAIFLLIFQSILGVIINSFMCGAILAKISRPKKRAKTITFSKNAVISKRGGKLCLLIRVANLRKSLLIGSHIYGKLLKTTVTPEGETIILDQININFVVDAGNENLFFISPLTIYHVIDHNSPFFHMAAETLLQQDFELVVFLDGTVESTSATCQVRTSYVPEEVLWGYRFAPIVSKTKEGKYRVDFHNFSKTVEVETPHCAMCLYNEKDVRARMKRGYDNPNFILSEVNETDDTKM
ROMK hit retest – ROMK channel modulator hit retest, confirmation, cell-based, thallium flux, duplicate, resupplied hits; shares compounds with ROMK primary; fluorescence ratio; stronger effect = lower value; normalized thallium flux (F/F0 slope) at 10 µM; hit rate 54% among 3,000;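 active = Flux at 10 µM at least 3 SD below or above vehicle control mean in one or both replicates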
Each line names hits and unclear results; the compound was inactive in the other large screens (follow-up assays come after a bar, where shown).

CC12CN3CCN(CC(C3)C1O)C2 (stereo not drawn)	none (no result: ROMK primary) | ROMK hit retest inactive
COc1ccc(C(CC(=O)N2CCC3(CC2)OCCO3)NS(=O)(=O)c2ccc(C)cc2)cc1 (stereo not drawn)	none
CCOc1cc(CNCCc2c[nH]c3ccccc23)cc(Cl)c1OC	ROMK primary -3.2 | ROMK hit retest 0.061
O=C(COc1ccc(Cl)cc1)N1CCN(Cc2ccc([N+](=O)[O-])cc2)CC1	ROMK primary -6.5 | ROMK hit retest 0.049
Cc1nonc1OCCNCCNc1ccc([N+](=O)[O-])c2cccnc12	ROMK primary -5.3 | ROMK hit retest 0.053
COc1cccc(C(=O)N2CCC3(CC2)OCCO3)c1	none (no result: Efa HMGR inh)
CN1CCC(C)(O)C2CCCCC21 (stereo not drawn)	ROMK primary -11 | ROMK hit retest inactive
CC(=NCC1CCCO1)c1c(O)n(-c2ccccc2C)c(=O)[nH]c1=O (stereo not drawn)	none (no result: Efa HMGR inh, ROMK primary)
Nc1ccccc1-[n+]1c(-c2ccccc2)cc(-c2ccccc2)cc1-c1ccccc1	none (no result: Efa HMGR inh, ROMK primary) | ROMK hit retest 0.062
Nc1c([N+](=O)[O-])cc(F)c(N2CCNCC2)c1Br	ROMK primary -3.6 | ROMK hit retest 0.055
Cc1cc(OC(=O)N(C)C)nc2c1c(C)nn2C	none (no result: Efa HMGR inh, ROMK primary)
COc1ccccc1CCNC1CCC(C(C)(C)C)CC1 (stereo not drawn)	ROMK primary -5.8 | ROMK hit retest 0.059
O=C(c1ccc2c(c1)ncn2C1CCCCC1)N1CCC2(CC1)OCCO2	ROMK primary 2.4 | ROMK hit retest inactive
CCOC(=O)c1nc2ccccc2c(=O)n1-c1ccc(C)cc1C	none (no result: ROMK primary)
CN(C)C(=O)O/N=C(\N)COc1ccc(C(C)(C)C)cc1	none (no result: Efa HMGR inh, ROMK primary)
CCNCCNc1ccc([N+](=O)[O-])c2cccnc12	none (no result: Efa HMGR inh, ROMK primary)
O=C1N(c2ccccc2)C(c2cccnc2)N2CCCN12 (stereo not drawn)	ROMK primary 2.5 | ROMK hit retest inactive
O=C1NC(=O)C(=Cc2coc3ccc(O)cc3c2=O)C(=O)N1	none (no result: Efa HMGR inh, ROMK primary) | ROMK hit retest 0.043
c1ccc2c(CCNC3=NCCC3)c[nH]c2c1	none
O=C1N(c2cccc(Cl)c2)C(c2cccnc2)N2CCCN12 (stereo not drawn)	none
